From PMC7862700, “An all-to-all approach to the identification of sequence-specific readers for epigenetic DNA modifications on cytosine”

Key:
Experiment in all cases: DAPPL (digital affinity profiling via proximity ligation, sequencing); 10 mM Tris-HCl pH 7.5, 50 mM NaCl, 1 mM DTT, 4% glycerol, room temperature, 30 min; GST-TFs on glutathione beads, 16-mer random dsDNA library, 0.1% formaldehyde crosslink after washing; high values mean tight binding
Details in all cases: protein: recombinant; tags: N-terminal GST; dsDNA, one strand shown
FLI1 = target: T1, FLI1 (Homo sapiens, UniProt Q01543 1-452)
T1 sequence: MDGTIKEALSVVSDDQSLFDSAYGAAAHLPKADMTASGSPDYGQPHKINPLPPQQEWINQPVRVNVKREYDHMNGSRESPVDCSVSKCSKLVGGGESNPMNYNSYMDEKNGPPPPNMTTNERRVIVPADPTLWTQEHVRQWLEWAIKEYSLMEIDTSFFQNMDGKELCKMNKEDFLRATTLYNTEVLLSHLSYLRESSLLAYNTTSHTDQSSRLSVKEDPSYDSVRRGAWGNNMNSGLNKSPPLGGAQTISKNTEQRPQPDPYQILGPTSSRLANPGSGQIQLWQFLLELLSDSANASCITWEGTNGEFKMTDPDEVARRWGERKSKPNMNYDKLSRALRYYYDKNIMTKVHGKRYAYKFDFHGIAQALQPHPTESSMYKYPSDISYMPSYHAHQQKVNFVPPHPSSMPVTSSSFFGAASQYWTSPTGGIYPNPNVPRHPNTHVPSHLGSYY
How it was run: (§1)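 In yeast, human transcription factors were expressed with a GST fusion, then pulled down on glutathione beads and given DNA barcodes. Pooled with a tag-only sample, they were exposed to 200 nmole of a 16-mer random double-stranded DNA library (Tris/NaCl/DTT/glycerol buffer, room temperature, 30 min), washed, crosslinked with 0.1% formaldehyde, proximity-ligated using BsaI/T4 ligase for 1 h at 37 °C, PCR-amplified and read on an Illumina NextSeq500. Each hexamer's frequency of reads for a factor, divided by the matching frequency for the tag-only sample, gives the binding signal.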

GABPA = target: T2, GABPA (Homo sapiens, UniProt Q06546 1-454)
T2 sequence: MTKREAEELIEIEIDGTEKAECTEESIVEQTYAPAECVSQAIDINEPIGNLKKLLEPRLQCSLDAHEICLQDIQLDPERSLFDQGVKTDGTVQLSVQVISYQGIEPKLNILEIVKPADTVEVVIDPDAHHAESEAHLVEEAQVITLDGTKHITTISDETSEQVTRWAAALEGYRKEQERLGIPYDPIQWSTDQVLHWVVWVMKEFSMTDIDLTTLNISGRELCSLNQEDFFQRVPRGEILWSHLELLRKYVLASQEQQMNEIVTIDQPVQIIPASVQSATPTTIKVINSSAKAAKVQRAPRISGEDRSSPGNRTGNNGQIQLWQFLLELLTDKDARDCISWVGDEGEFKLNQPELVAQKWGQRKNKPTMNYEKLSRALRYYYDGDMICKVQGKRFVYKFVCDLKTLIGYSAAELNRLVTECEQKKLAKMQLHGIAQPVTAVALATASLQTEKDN
How it was run: as §1

ELF1 = ELF1 (Homo sapiens, UniProt P32519 1-619)
How it was run: as §1

SPIB = SPIB (Homo sapiens, UniProt Q01892 1-262)
How it was run: as §1

ELF4 = ELF4 (Homo sapiens, UniProt Q99607 1-663)
How it was run: as §1

ETV2 = target: T3, ETV2 (Homo sapiens, UniProt O00321 1-342)
T3 sequence: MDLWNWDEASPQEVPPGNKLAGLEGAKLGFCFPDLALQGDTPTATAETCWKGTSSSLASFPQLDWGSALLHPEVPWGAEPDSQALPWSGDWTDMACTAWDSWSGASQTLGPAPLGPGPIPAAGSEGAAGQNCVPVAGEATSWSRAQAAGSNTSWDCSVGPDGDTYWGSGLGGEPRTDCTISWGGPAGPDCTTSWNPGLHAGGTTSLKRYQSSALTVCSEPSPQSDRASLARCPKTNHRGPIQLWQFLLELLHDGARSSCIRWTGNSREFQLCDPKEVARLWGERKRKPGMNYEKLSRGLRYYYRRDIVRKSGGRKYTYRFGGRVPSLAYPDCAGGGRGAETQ
How it was run: as §1

ELF3 = target: T4, ELF3 (Homo sapiens, UniProt P78545 1-371)
T4 sequence: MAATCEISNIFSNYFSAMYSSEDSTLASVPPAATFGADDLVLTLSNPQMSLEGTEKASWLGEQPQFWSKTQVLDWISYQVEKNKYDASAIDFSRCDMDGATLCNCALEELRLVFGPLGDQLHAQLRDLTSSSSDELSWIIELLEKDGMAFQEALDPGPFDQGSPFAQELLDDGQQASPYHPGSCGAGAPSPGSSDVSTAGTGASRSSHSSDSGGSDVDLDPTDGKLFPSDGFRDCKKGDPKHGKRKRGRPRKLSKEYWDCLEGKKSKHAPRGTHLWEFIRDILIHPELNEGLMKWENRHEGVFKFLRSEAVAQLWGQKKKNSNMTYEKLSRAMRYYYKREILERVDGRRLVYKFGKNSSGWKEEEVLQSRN
How it was run: as §1

ETV1 = ETV1 (Homo sapiens, UniProt P50549 1-477)
How it was run: as §1

ERF = target: T5, ERF (Homo sapiens, UniProt P50548 1-548)
T5 sequence: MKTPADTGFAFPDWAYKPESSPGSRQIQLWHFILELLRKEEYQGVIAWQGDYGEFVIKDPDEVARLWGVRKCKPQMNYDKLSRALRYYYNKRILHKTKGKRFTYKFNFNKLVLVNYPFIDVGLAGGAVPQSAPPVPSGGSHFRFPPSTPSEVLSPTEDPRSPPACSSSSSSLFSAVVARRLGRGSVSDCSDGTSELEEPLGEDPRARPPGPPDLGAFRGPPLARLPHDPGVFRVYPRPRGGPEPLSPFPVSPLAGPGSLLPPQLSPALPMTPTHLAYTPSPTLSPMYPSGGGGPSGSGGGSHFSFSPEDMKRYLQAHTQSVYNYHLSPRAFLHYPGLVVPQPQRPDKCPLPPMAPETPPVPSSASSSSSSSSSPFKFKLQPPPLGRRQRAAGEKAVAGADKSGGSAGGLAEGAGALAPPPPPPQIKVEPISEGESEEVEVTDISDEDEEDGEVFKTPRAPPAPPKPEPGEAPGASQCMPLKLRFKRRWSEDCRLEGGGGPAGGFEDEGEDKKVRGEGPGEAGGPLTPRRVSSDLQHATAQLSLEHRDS
How it was run: as §1

ETV3L = target: T6, ETV3L (Homo sapiens, UniProt Q6ZN32 1-361)
T6 sequence: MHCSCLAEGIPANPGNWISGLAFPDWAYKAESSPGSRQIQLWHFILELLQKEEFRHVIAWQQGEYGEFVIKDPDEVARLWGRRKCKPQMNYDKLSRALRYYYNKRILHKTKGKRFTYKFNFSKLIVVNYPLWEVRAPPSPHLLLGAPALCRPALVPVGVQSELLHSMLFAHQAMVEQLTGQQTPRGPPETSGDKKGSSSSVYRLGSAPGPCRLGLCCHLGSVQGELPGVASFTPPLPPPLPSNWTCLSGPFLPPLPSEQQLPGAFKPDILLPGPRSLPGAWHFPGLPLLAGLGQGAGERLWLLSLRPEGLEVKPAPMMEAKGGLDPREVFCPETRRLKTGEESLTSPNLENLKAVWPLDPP
How it was run: as §1

SPDEF = target: T7, SPDEF (Homo sapiens, UniProt O95238 1-335)
T7 sequence: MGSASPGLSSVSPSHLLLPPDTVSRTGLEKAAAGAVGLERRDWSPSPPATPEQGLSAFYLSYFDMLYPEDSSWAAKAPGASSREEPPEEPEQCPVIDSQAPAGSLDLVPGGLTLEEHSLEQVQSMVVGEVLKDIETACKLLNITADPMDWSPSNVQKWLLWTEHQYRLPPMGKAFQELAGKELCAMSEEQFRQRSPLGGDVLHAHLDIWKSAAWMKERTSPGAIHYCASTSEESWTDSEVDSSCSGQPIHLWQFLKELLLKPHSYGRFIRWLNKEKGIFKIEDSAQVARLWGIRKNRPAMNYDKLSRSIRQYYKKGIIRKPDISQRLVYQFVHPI
How it was run: as §1

ETV7 = target: T8, ETV7 (Homo sapiens, UniProt Q9Y603 1-341)
T8 sequence: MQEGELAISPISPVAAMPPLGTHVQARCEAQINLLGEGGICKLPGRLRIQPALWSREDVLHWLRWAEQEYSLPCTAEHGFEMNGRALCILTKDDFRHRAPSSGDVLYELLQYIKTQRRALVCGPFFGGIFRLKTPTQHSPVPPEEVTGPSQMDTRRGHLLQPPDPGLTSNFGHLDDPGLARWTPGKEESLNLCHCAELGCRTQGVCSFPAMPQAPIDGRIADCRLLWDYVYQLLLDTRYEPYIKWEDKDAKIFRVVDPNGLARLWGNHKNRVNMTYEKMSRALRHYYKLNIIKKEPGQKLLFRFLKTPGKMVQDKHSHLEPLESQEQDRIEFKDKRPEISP
How it was run: as §1

ETV6 = ETV6 (Homo sapiens, UniProt P41212 1-452)
How it was run: as §1

ETV6, sequence (P41212 whole entry): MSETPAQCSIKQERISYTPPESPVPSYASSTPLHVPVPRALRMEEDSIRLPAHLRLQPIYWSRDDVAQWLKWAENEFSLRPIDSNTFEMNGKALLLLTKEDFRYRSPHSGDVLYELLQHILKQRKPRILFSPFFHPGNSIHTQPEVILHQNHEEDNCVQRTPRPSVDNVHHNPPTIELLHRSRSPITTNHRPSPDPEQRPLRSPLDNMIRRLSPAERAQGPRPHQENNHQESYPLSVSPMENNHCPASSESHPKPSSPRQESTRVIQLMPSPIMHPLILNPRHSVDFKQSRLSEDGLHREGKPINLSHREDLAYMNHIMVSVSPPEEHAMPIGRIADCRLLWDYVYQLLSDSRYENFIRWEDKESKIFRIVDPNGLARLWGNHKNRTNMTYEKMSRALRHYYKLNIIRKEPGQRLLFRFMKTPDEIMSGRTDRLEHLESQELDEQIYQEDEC
ELF1, sequence (P32519 whole entry): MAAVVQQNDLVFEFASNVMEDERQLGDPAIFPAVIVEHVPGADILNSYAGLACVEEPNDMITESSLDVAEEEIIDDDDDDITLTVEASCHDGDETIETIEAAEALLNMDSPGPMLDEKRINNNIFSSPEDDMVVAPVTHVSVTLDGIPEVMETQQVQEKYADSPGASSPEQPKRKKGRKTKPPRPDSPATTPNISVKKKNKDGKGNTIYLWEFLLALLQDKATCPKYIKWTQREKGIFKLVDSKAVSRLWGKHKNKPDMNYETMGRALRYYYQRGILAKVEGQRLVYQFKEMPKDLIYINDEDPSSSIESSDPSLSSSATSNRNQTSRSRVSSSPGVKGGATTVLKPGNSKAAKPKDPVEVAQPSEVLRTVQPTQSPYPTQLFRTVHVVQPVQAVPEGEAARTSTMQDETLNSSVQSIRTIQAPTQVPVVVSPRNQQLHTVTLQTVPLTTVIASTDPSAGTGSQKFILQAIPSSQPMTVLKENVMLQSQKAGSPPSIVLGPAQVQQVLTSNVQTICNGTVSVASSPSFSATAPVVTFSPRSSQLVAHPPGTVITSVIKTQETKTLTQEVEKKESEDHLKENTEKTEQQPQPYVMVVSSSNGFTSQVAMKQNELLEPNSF
ELF4, sequence (Q99607 whole entry): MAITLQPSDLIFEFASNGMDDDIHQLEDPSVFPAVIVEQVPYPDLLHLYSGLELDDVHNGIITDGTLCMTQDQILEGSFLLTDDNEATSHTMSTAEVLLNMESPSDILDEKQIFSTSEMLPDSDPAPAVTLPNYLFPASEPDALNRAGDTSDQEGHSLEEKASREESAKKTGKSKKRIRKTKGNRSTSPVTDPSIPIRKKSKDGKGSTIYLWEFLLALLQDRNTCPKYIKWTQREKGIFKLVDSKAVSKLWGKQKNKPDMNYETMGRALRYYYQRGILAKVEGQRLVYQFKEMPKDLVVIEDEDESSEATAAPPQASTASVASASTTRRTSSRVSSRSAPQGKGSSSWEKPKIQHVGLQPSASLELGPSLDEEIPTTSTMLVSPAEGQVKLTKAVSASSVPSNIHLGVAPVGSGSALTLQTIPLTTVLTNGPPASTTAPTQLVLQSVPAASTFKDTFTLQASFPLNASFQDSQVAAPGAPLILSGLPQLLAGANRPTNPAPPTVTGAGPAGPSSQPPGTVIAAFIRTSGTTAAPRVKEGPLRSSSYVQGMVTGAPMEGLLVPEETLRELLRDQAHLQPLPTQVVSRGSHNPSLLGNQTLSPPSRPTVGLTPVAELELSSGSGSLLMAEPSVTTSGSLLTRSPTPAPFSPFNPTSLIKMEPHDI
ETV1, sequence (P50549 whole entry): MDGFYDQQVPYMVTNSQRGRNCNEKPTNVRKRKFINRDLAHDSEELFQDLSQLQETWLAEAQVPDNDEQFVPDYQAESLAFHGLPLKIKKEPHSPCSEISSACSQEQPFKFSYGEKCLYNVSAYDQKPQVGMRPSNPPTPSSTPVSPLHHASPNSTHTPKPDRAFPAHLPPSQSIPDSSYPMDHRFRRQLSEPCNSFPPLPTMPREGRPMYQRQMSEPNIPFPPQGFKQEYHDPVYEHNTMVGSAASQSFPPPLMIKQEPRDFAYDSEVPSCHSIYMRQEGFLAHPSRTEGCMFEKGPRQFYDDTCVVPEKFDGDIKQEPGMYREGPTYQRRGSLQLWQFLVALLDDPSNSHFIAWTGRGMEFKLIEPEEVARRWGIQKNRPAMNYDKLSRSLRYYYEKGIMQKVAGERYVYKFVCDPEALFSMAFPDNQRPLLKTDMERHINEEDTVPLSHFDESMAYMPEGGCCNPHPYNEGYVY
SPIB, sequence (Q01892 whole entry): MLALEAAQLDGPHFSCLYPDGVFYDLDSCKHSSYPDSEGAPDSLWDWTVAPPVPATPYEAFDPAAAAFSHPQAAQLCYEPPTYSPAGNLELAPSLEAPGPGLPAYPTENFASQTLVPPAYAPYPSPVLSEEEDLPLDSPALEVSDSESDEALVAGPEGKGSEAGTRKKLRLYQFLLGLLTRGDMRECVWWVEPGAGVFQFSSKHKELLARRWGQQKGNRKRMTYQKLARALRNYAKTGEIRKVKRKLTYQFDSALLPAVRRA

For CGTACG, the binding signal (FLI1) was 1 fold enrichment (6-mer frequency, TF over GST control), the binding signal (GABPA) was 1.03 fold enrichment (6-mer frequency, TF over GST control) and the binding signal (ELF1) was 1.07 fold enrichment (6-mer frequency, TF over GST control). For the same sequence, the binding signal (SPIB) was 1.01 fold enrichment (6-mer frequency, TF over GST control), the binding signal (ELF4) was 1.07 fold enrichment (6-mer frequency, TF over GST control) and the binding signal (ETV2) was 1.19 fold enrichment (6-mer frequency, TF over GST control). The binding signal (ELF3) was 1.01 fold enrichment (6-mer frequency, TF over GST control), the binding signal (ETV1) was 1.1 fold enrichment (6-mer frequency, TF over GST control) and the binding signal (ERF) was 1.04 fold enrichment (6-mer frequency, TF over GST control). The binding signal (ETV3L) was 1.08 fold enrichment (6-mer frequency, TF over GST control), the binding signal (SPDEF) was 1.02 fold enrichment (6-mer frequency, TF over GST control) and the binding signal (ETV7) was 1.06 fold enrichment (6-mer frequency, TF over GST control). For the same sequence, the binding signal (ETV6) was 1.06 fold enrichment (6-mer frequency, TF over GST control).
